Our source for the composite z-score values is PubChem BioAssay.

Chain of Torsin-1A (Homo sapiens) (O14656 whole entry, looked up): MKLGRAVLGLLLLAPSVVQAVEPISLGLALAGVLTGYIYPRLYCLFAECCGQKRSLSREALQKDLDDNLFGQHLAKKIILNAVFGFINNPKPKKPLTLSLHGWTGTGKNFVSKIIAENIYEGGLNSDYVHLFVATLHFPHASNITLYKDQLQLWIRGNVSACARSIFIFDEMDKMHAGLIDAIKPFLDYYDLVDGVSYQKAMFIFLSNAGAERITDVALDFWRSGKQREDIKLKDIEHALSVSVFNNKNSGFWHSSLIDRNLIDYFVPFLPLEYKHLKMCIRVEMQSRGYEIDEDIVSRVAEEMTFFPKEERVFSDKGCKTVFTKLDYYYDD

The assay addresses Torsin-1A (Homo sapiens) (UniProt O14656). Briefly: torsin A binders from cell lysate, primary screen, small-molecule microarray, wild-type, 635/667 nm (AID 1149). The conditions noted are these: COS7 hTOR1A-WT lysate, 635 nm fluorescence, higher = more signal.
`COCCOC(=O)N1C(=O)[C@@]2(c3cc(C#CC4(O)CCCCCC4)ccc31)[C@H](C(N)=O)[C@H]1C(=O)O[C@H](c3ccccc3)[C@H](c3ccccc3)N1[C@@H]2c1ccccc1OCCO` came in with a composite z-score of 0.329.

In turn, `C=CCN1C(=O)[C@@]2(O[C@@H](CCO)[C@H]([Si](C)(C)c3ccc(OC)cc3)[C@H]2C)c2cc(N3C(=O)c4ccccc4Oc4ccccc43)ccc21` had a composite z-score of -0.331.

For `C[C@]1(C(=O)NC2CC2)c2ccccc2C(=O)N(Cc2ccc(OC(F)(F)F)cc2)[C@H]1c1ccc(CO)cc1`, the composite z-score was found to be 0.398.

Molecule `CC(C)(C)OC(=O)CC[C@]1(C(=O)N2CCOCC2)N=C(c2ccc(OCCCO)cc2)O[C@H]1c1ccccc1` showed a composite z-score of -0.0284.

The molecule `C=C[C@@H](C)[C@H](OC(=O)Nc1ccc(SC)cc1)c1ccc(OCCO)cc1` came in with a composite z-score of -0.582.

Molecule `COC(=O)[C@@]1(Cc2ccc(OC)cc2)[C@H]2c3cc(C(=O)N4CCCC4)n(CCc4cc5ccccc5[nH]4)c3C[C@H]2CN1C(=O)c1ccccc1` showed a composite z-score of 0.368.

Turning to `C=CCNC(=O)[C@@H]1[C@H]2C(=O)O[C@H](c3ccccc3)[C@H](c3ccccc3)N2[C@H](c2ccc(OCCO)cc2)[C@@]12C(=O)N(C(=O)OCCOC)c1ccc(C#CC3=CCCCC3)cc12`, the composite z-score turned out to be 0.694.

The molecule `CC(C)C(CO)N1C(=O)[C@]2(C)C3C(=O)OCCC/C=C\[C@H]3OC23C=CCN(c2ccc(Cl)cc2)C(=O)[C@@H]13` (stereo not given in full) returned a composite z-score of -1.47.

In the case of `C=CC[C@H](OC(=O)Nc1ccc(OC)cc1)c1ccc(O)c2ccccc12`, the composite z-score was 0.51.

Turning to `COc1cc(CO)cc(I)c1O[C@H]1C=C(C(=O)NCCO)C[C@@H](N(Cc2ccc(F)cc2)C(=O)C2CCCO2)[C@@H]1O` (stereo not given in full), the composite z-score was -0.0326.

In turn, `CCCC[C@@H]1C[C@H]1[C@@H](NC(=O)c1ccccc1)c1ccc(Cl)cc1` came in with a composite z-score of 4.37.

In turn, `CN(C)CCCNC(=O)[C@@H]1c2ccccc2C(=O)N(CC23CC4CC(CC(C4)C2)C3)[C@H]1c1ccc(CO)cc1` registered a composite z-score of 0.954.

Molecule `CC(=O)N1Cc2ccccc2C[C@]2(N=C(c3ccc(OCCCO)cc3)O[C@@H]2c2ccccc2)C1=O` showed a composite z-score of 0.611.

`C=CCOC(=O)[C@H]1[C@@H]2C(=O)O[C@@H](c3ccccc3)[C@@H](c3ccccc3)N2[C@@H](c2ccc(OCCOC(=O)[C@H]3C[C@H]4C(=O)N[C@@H](Cc5ccccc5)C(=O)N4[C@H]3c3ccc(O)cc3)cc2)[C@]12C(=O)Nc1ccc(I)cc12`: the composite z-score is 0.586.

`COC(=O)C1(Cc2ccccc2)C=C2C(=C(C(C)C)C(=O)C2C)CN1` (stereo not given) yielded a composite z-score of 0.334.

`C=CC[C@]12N=C(c3ccc(OCCCO)cc3)O[C@H]1c1ccccc1N(C)C2=O` gave a composite z-score of -0.0323.

`CC=CC(O)C1C=CC2C(=O)N(C)C(=O)C2N1N1CCCCC1` (stereo not given) returned a composite z-score of 0.74.

`CCCNC(=O)[C@@]1(c2ccc([N+](=O)[O-])cc2)CC(=O)N(C2CCCCC2)[C@@H]1c1ccc(CO)cc1I` gave a composite z-score of 0.224.

In turn, `O=C1C[C@@](C(=O)NCC(F)(F)F)(c2ccc([N+](=O)[O-])cc2)[C@@H](c2ccc(CO)cc2)N1C1CCCCC1` had a composite z-score of 1.36.

In turn, `CCOC(=O)C[C@H]1[C@H](OC(=O)c2ccccc2-c2ccccc2)[C@@H](NC(=O)CC(C)C)c2cc(OCCCO)ccc2N1C(=O)c1ccc2ccccc2n1` registered a composite z-score of 0.0167.

Consider `COc1ccc(C(O)C2C=CC3C(=O)N(C)C(=O)C3N2N2CCCCC2)cc1` (stereo not given), for which the composite z-score turned out to be 0.718.

In turn, `CCCCC(CC)C(O)C1C=CC2C(=O)N(c3ccccc3)C(=O)C2N1Nc1ccc([N+](=O)[O-])cc1` (stereo not given) had a composite z-score of 0.202.

`C=C(C(=O)CC[C@H](OC(C)=O)c1cccc(OCCO)c1)C(C)C`: the composite z-score was -0.34.

`C=C(/C(=C/C[C@@H](OC(=O)c1ccncc1)c1ccccc1OCCO)c1cc(C(=O)OC)ccc1OC)C(C)C` showed a composite z-score of 0.438.

`COc1ccc([Si](C)(C)[C@H]2[C@H](CCn3cc([C@H](O)c4ccccc4)nn3)O[C@@]3(C(=O)N(Cc4ccc(N5CCOC5=O)cc4)c4ccccc43)[C@@H]2C)cc1` registered a composite z-score of -0.995.

Molecule `CC(C)OC(=O)CC(=O)CC(O)c1cccc(C#N)c1` (stereo not given) gave a composite z-score of 0.863.

As to `COc1cc(CO)cc(I)c1O[C@H]1C=C(C(=O)NCCO)C[C@@H](NCc2ccccc2F)[C@@H]1O`, the composite z-score stood at 0.235.

Turning to `CC(C)CN1C(=O)[C@@]2(Cc3ccccc31)c1ccccc1C(=O)N(Cc1ccccc1C(F)(F)F)[C@H]2c1ccc(CO)cc1`, the composite z-score is -2.38.

Take `CCOC(=O)[C@@H]1[C@@H]2C(=O)N(CC)C(=O)[C@@H]2C[C@@H]1Sc1ccccc1`: the composite z-score is 0.592.

Regarding `C=CC[C@@H](OC(=O)Nc1ccc(OC)cc1)c1ccc(OCCO)cc1`, the composite z-score was -3.71.
